Assay results reported in PubChem BioAssay AID1159580 (chemical genetic matrix, 2015).
“And” between values parts separate entries of the source, which are not always exact repeats. Equal entries are not always repeated. In all, about 5,500 compounds went through this assay and about 2,000 (36%) were called active. Another 18% or so got no clear call; they are omitted. No stated cut-off is given here; in the data, active means normalized growth mostly below about 0.91 (no sharp cut-off); inconclusive means no clear call, values can overlap the other calls; inactive means mostly above about 0.92. The list shows a part of the results.

Assay: chemical genetic growth profiling, strain panel (AID 1159580);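 further: tested at 20 µM; growth read once vehicle control cultures reached saturation at 30 °C; 1 = growth at the plate median or of vehicle wells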
Settings: S. cerevisiae deletion strains, growth OD

Measured: normalized growth

C[N+]12CCC(CC1)C(OC(=O)C(O)(c1ccccc1)c1ccccc1)C2 (configuration not stated)
inactive: locus YAL013W, strain DEP1, stronger effect = lower value 0.995 | locus YAL021C, strain ccr4, stronger effect = lower value 0.983 | locus YAL026C, strain drs2, stronger effect = lower value 1.01 | locus YAL030W, strain snc1, stronger effect = lower value 0.985 | locus YBL061C, strain skt5, stronger effect = lower value 0.968 | locus YBR009C, strain hhf1, stronger effect = lower value 0.989 | locus YBR021W, strain FUR4, stronger effect = lower value 0.99 | locus YBR023C, strain chs3, stronger effect = lower value 0.987 | locus YBR171W, strain sec66, stronger effect = lower value 0.957 | locus YBR229C, strain ROT2, stronger effect = lower value 0.989 | locus YBR231C, strain swc5, stronger effect = lower value 0.995 | locus YBR279W, strain paf1, stronger effect = lower value 0.985 | locus YCL011C, strain gbp2, stronger effect = lower value 0.951 | locus YCL016C, strain dcc1, stronger effect = lower value 0.956 | locus YCL029C, strain bik1, stronger effect = lower value 0.956 | locus YCL061C, strain MRC1, stronger effect = lower value 0.992 | locus YCL069W, strain vba3, stronger effect = lower value 0.998 | locus YCR088W, strain abp1, stronger effect = lower value 0.984 | locus YDL005C, strain med2, stronger effect = lower value 0.974 | locus YDL035C, strain GPR1, stronger effect = lower value 1.03 | locus YDL040C, strain nat1, stronger effect = lower value 0.993 | locus YDL074C, strain BRE1, stronger effect = lower value 0.975 | locus YDL101C, strain DUN1, stronger effect = lower value 0.975 | locus YDL134C, strain PPH21, stronger effect = lower value 0.981 | locus YDL185W, strain tfp1, stronger effect = lower value 0.974 | locus YDL192W, strain arf1, stronger effect = lower value 0.992 | locus YDR001C, strain nth1, stronger effect = lower value 0.978 | locus YDR069C, strain doa4, stronger effect = lower value 0.982 | locus YDR101C, strain arx1, stronger effect = lower value 0.971 | locus YDR137W, strain rgp1, stronger effect = lower value 0.975 | locus YDR150W, strain NUM1, stronger effect = lower value 0.996 | locus YDR159W, strain sac3, stronger effect = lower value 1.01 | locus YDR162C, strain NBP2, stronger effect = lower value 1 | locus YDR195W, strain ref2 0.983 | locus YDR297W, strain sur2, stronger effect = lower value 0.976 | locus YDR318W, strain mcm21, stronger effect = lower value 0.975 | locus YDR334W, strain swr1, stronger effect = lower value 0.938 | locus YDR335W, strain msn5, stronger effect = lower value 0.971 | locus YDR388W, stronger effect = lower value 0.984 | locus YDR392W, strain spt3, stronger effect = lower value 0.922 | locus YDR502C, strain sam2, stronger effect = lower value 0.987 | locus YEL003W, strain gim4, stronger effect = lower value 0.987 | locus YEL037C, strain rad23, stronger effect = lower value 0.988 | locus YEL061C, strain CIN8 (second series), stronger effect = lower value 0.987 | locus YEL061C, strain CIN8, stronger effect = lower value 0.993 | locus YER015W, strain faa2, stronger effect = lower value 0.987 | locus YER016W, strain bim1, stronger effect = lower value 0.989 | locus YER110C, stronger effect = lower value 0.975 | locus YER111C, strain swi4, stronger effect = lower value 0.987 | locus YER155C, strain BEM2 (second series), stronger effect = lower value 1.01 | locus YER155C, strain BEM2, stronger effect = lower value 0.983 | locus YER167W, strain BCK2, stronger effect = lower value 0.992 | locus YFR010W, strain ubp6, stronger effect = lower value 0.981 | locus YGL078C, strain dbp3, stronger effect = lower value 0.992 | locus YGL086W, strain mad1, stronger effect = lower value 1 | locus YGL167C, strain pmr1, stronger effect = lower value 0.976 | locus YGL173C, strain kem1, stronger effect = lower value 0.974 | locus YGL227W, strain vid30, stronger effect = lower value 0.979 | locus YGL240W, strain doc1, stronger effect = lower value 0.981 | locus YGL248W, strain PDE1, stronger effect = lower value 0.99 | locus YGL253W, strain hxk2, stronger effect = lower value 0.966 | locus YGR078C, strain PAC10, stronger effect = lower value 0.983 | locus YGR135W, strain pre9, stronger effect = lower value 0.971 | locus YGR229C, strain SMI1, stronger effect = lower value 1 | locus YGR252W, strain gcn5, stronger effect = lower value 1.09 | locus YHR013C, strain ard1, stronger effect = lower value 0.962 | locus YHR027C, strain rpn1, stronger effect = lower value 0.974 | locus YHR030C, strain SLT2, stronger effect = lower value 0.988 and 0.977 | locus YHR079C, strain IRE1 (second series), stronger effect = lower value 0.97 | locus YHR079C, strain IRE1, stronger effect = lower value 1 | locus YHR094C, strain hxt1, stronger effect = lower value 0.982 | locus YHR129C, strain ARP1, stronger effect = lower value 0.99 | locus YHR142W, strain chs7, stronger effect = lower value 0.944 | locus YHR200W, strain rpn10, stronger effect = lower value 0.979 | locus YIL066C, strain RNR3, stronger effect = lower value 0.983 | locus YIL073C, strain SPO22, stronger effect = lower value 0.972 | locus YIL125W, strain kgd1, stronger effect = lower value 0.994 | locus YIR030C, strain dcg1, stronger effect = lower value 0.971 | locus YJL092W, strain hpr5, stronger effect = lower value 0.985 | locus YJL095W, strain BCK1 (second series), stronger effect = lower value 0.981 | locus YJL095W, strain BCK1, stronger effect = lower value 0.967 and 0.963 | locus YJL115W, strain asf1, stronger effect = lower value 0.968 | locus YJL129C, strain trk1, stronger effect = lower value 0.974 | locus YJL134W, strain LCB3, stronger effect = lower value 0.994 | locus YJL154C, strain vps35, stronger effect = lower value 0.98 | locus YJL164C, strain tpk1, stronger effect = lower value 0.979 | locus YJL166W, strain qcr8, stronger effect = lower value 0.95 | locus YJL168C, strain set2, stronger effect = lower value 0.984 | locus YJL187C, strain SWE1 (second series), stronger effect = lower value 0.974 | locus YJL187C, strain SWE1, stronger effect = lower value 0.988 | locus YJR043C, strain POL32, stronger effect = lower value 0.99 | locus YJR066W, strain TOR1, stronger effect = lower value 0.987
